Experimental findings from PubChem BioAssay (EPA / NIEHS) are described below.

The target of assay [1] is Nuclear respiratory factor 1 (Homo sapiens) (UniProt Q16656). Put plainly: ATG_NRF1_CIS: Attagene CIS-FACTORIAL HepG2 Assay for human Nuclear Respiratory Factor 1 (NRF1) Orphan Gene (AID 2282987). The note with it: HepG2 NRF1 cis-element reporter, Attagene multiplex; actives raise or lower the signal. In a few lines:
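Using DMSO as baseline, gain- or loss-of-signal was fitted for reporter mRNA levels in HepG2 cells transiently transfected with cis-regulated reporter units. Samples were taken 24 h after dosing and read by RT-PCR with capillary electrophoresis.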

The nature of assay [2]: ATG_NFI_CIS: Attagene CIS-FACTORIAL HepG2 Assay for human Nuclear Factor I (NFI) (AID 2282989). The note with it: HepG2 cis-regulatory reporter, NFI response element transcription; actives raise or lower the signal. In a few lines:
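Read-out: reporter mRNA via RT-PCR plus capillary electrophoresis with fluorescence detection. Transiently transfected HepG2 (endogenous TF activity on cis promoters), 24 h compound exposure; gain or loss of signal fitted against DMSO.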

Assay [3] has as its target Myc proto-oncogene protein (Homo sapiens) (UniProt P01106). Put plainly: ATG_Myc_CIS: Attagene CIS-FACTORIAL HepG2 Assay for human Myelocytomatosis (Myc) Proto-Oncogene Transcription Factor (AID 2282990). The note with it: HepG2, Attagene cis-reporter transcription factor activity; actives raise or lower the signal. The method in brief: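 Cells of the HepG2 human liver line bear multiple cis-driven reporter transcription units. Reporter mRNA after 24 h exposure is reverse-transcribed, amplified, labelled and resolved by capillary electrophoresis, with gain- or loss-of-signal fitting relative to DMSO.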

Assay [4] is described as follows: ATG_NF_kB_CIS: Attagene CIS-FACTORIAL HepG2 Assay for human Nuclear Factor Kappa B (NF-kB) (AID 2282991). The note with it: HepG2 Attagene cis-factorial NF-kB reporter mRNA; actives raise or lower the signal. The method in brief:
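Endpoint from a 52-component multiplexed HepG2 reporter panel: cis-regulated transcription units transiently transfected, 24 h dosing, reporter mRNA quantified by RT-PCR and capillary electrophoresis, scored as increase or decrease against DMSO.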

The nature of assay [5]: ATG_NRF2_ARE_CIS: Attagene CIS-FACTORIAL HepG2 Assay for human Nuclear Factor Erythroid 2 Related Factor 2 (NFR2) response to Antioxidant Response Elements (ARE) (AID 2282992).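 On AC50: reporter mRNA level measured by RT-PCR and capillary electrophoresis fluorescence.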 The note with it: HepG2 Attagene ARE/NRF2 reporter, transcription factor activity; actives raise or lower the signal. The method in brief:
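HepG2 cells transiently transfected with multiplexed cis-element reporter constructs, 24 h after chemical dosing; reporter mRNA quantified by RT-PCR, fluorescent primer extension, HpaI digestion and capillary electrophoresis. Bidirectional fit relative to DMSO.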

Assay [6] in a line: ATG_Oct_MLP_CIS: Attagene CIS-FACTORIAL HepG2 Assay for human Octamer-Binding Transcription Factor (Oct) (AID 2282993). The note with it: HepG2 Attagene cis-factorial Oct reporter, mRNA; actives raise or lower the signal. In a few lines:
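Read-out: reporter mRNA via RT-PCR plus capillary electrophoresis of 6-FAM-labelled fragments. Transiently transfected HepG2, 24 h exposure, endogenous TF activity on cis elements. Gain or loss of signal fitted relative to DMSO.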

Assay [7] deals with Cellular tumor antigen p53 (Homo sapiens) (UniProt P04637). Put plainly: ATG_p53_CIS: Attagene CIS-FACTORIAL HepG2 Assay for human p53 Transcription Factor (AID 2282994). The note with it: HepG2 p53 cis-element reporter, Attagene mRNA; actives raise or lower the signal. In a few lines:
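HepG2 cells transiently transfected with cis-regulated multiple reporter transcription units, dosed 24 h. Reporter mRNA measured by RT-PCR, 6-FAM primer extension, HpaI digestion and capillary electrophoresis; bidirectional fit relative to DMSO.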

Assay [8] in a line: BSK_3C_TissueFactor: BioMAP Diversity Plus: 3C Assay for Tissue Factor Biomarker Activity (AID 2282997). The note with it: BioMAP 3C HUVEC, tissue factor biomarker readout; actives raise or lower the signal. The method in brief:
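Values derive from bidirectional curve fitting against DMSO of Tissue Factor ELISA signals, taken 24 h after dosing primary human umbilical vein endothelial cells.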

The nature of assay [9]: BSK_3C_uPAR: BioMAP Diversity Plus: 3C Assay for Urokinase-type plasminogen activator receptor (uPAR) Biomarker Activity (AID 2282998). The note with it: BioMAP 3C HUVEC, uPAR biomarker ELISA; actives raise or lower the signal. In a few lines: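 HUVEC primary cells; 24 h post-dose; uPAR by ELISA; gain or loss of signal fitted bidirectionally vs DMSO baseline.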
A short description of assay [10]: BSK_3C_VCAM1: BioMAP Diversity Plus: 3C Assay for Vascular cell adhesion molecule 1 (VCAM1) Biomarker Activity (AID 2282999). The note with it: BioMAP 3C HUVEC, VCAM1 ELISA, cytokine-stimulated; actives raise or lower the signal. The method in brief: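 Endothelial cells from human umbilical vein are treated with test chemical. At 24 h, VCAM-1 is measured by ELISA, and responses in either direction are fitted relative to DMSO.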

Activity calls are given as the source filed them. How the source made its calls: active means hit-call score of the fitted dose curve at least 0.9, where 1 is the maximum; inactive means score below 0.9.

Sequence of Cellular tumor antigen p53 (Homo sapiens) (P04637 whole entry, looked up): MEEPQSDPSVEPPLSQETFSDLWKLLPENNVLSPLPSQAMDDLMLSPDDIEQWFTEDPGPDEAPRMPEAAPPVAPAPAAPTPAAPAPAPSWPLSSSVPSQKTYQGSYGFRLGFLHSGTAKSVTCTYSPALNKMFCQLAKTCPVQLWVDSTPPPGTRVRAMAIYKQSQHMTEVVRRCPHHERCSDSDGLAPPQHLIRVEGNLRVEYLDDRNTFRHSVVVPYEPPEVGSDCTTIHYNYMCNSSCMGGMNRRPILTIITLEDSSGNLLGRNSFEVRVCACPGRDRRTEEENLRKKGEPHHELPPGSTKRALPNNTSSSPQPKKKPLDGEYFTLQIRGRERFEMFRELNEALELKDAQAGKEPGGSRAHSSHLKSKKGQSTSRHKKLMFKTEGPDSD
Sequence of Nuclear respiratory factor 1 (Homo sapiens) (Q16656 whole entry, looked up): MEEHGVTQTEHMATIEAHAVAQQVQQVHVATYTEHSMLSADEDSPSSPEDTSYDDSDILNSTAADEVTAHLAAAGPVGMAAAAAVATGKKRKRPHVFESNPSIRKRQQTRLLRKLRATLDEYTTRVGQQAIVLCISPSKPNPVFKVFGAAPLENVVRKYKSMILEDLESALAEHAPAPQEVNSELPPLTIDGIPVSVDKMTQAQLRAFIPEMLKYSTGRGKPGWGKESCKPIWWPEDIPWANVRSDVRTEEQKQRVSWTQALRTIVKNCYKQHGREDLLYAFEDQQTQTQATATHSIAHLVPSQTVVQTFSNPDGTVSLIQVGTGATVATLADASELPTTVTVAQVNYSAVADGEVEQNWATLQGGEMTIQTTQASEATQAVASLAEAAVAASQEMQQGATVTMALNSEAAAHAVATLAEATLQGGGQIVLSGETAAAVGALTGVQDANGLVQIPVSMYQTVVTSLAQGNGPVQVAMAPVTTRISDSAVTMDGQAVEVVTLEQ
Sequence of Myc proto-oncogene protein (Homo sapiens) (P01106 whole entry, looked up): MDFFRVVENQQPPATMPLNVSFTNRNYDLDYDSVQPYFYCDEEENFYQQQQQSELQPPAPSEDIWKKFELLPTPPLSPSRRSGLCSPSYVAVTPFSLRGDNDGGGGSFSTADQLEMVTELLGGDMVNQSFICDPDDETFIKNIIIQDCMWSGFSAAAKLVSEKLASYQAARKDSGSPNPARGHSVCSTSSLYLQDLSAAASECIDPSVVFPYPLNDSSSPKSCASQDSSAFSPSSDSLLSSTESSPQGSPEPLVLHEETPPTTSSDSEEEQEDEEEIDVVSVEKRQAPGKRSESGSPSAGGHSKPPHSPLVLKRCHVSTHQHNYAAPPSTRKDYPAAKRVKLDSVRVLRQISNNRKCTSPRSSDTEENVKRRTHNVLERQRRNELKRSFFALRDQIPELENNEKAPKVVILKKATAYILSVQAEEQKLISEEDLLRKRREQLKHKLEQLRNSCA

For the molecule `CC(C)(C)c1cc(O)c(C(C)(C)C)cc1O`, the AC50 – broadly, the concentration giving half of the maximal activity seen – was 162 µM (active) in assay [1]; 30.6 µM (active) in assay [2]; 114 µM (active) in assay [3]; 30.5 µM (active) in assay [5]; 33 µM (active) in assay [6]; 7.03 µM (active) in assay [8]. The AC50 in [10] is 9.79 µM (active). Moreover, the call in assay [4], in [7] and in [9] was inactive.

Take `C=CCOC(=O)c1ccccc1C(=O)OCC=C`: the molecule was called inactive in [1], in assay [2], in assay [3], in [4], in assay [6] and in [7]. In addition, the result in [8], in assay [9] and in assay [10] was inactive. Further, in assay [5], the AC50 was 27.2 µM (active).

As for `Cc1nc(-c2ccc3c(c2)CCN(CCC2CCC(NC(=O)/C=C/c4ccc(F)cc4)CC2)CC3)no1` (stereo not given), the outcome in assay [1], in assay [2], in assay [3], in assay [4], in assay [5] and in [6] was inactive. The molecule was classed as inactive in [7], in [8] and in assay [9]. For the same molecule, the half-maximal activity concentration (AC50) in assay [10] was 12.8 µM (active).

For `O=C(O)CCCCC(=O)O`, the result in assay [1], in [2], in assay [3], in [4], in assay [5] and in assay [6] was inactive. In addition, the call in assay [7], in assay [8], in assay [9] and in assay [10] was inactive.

As for `NC(=O)Cn1c(=O)cc(CCN2CCN(c3nccc4sccc34)CC2)c2ccc(F)cc21`, the molecule was called inactive in [1], in [2], in [3], in assay [4], in [6] and in assay [7]. Moreover, the result in assay [8], in assay [9] and in assay [10] was inactive. In assay [5], the half-maximal activity concentration (AC50) was 54.3 µM (active).

Regarding `CCCCOC(=O)CCCCCCCCC(=O)OCCCC`, the outcome in assay [1], in [2], in assay [3], in assay [4], in assay [5] and in [6] was inactive. Further, the result in assay [8], in [9] and in [10] was inactive. Besides, in assay [7], the AC50 is 156 µM (active).

For the molecule `C[C@]12C=CC(=O)C=C1CC[C@@H]1[C@@H]2C(=O)C[C@@]2(C)[C@H]1CC[C@]2(O)C(=O)CO`, the molecule was called inactive in assay [1], in [2], in assay [3], in assay [4], in assay [5] and in [6]. Further, the molecule was classed as inactive in [7], in assay [8], in assay [9] and in assay [10].

On to `CCCCCCCCCCO`, for which the call in assay [1], in assay [2], in [3], in assay [7], in [8] and in assay [9] was inactive. For the same molecule, the result in [10] was inactive. Moreover, the AC50 was 144 µM (active) in assay [4], 158 µM (active) in assay [5] and 173 µM (active) in [6].

As to `C[Si]1(C)O[Si](C)(C)O[Si](C)(C)O[Si](C)(C)O1`, the call in assay [1], in assay [2], in assay [3], in assay [4], in assay [5] and in assay [6] was inactive. The call in assay [7], in assay [8], in [9] and in assay [10] was inactive.

As for `Cc1ccc(C)c(O)c1C`, the call in assay [1], in assay [2], in assay [3], in [4], in [5] and in assay [6] was inactive. Further, the molecule was called inactive in assay [7], in assay [8], in [9] and in assay [10].

Turning to `Nc1ccc2c(c1)C(=O)c1ccccc1C2=O`, the molecule was called inactive in assay [1], in [2], in assay [3], in assay [4], in assay [6] and in [7]. The outcome in assay [8] and in assay [10] was inactive. For the same molecule, the results for the AC50 in [5] and in assay [9] were 3.98 µM (active) and 6.96 µM (active), respectively.

As for `CCCCCCCCCCCCCCCCCC(=O)O`, the molecule was classed as inactive in assay [1], in [2], in assay [3], in [4], in assay [5] and in [6]. The molecule was called inactive in assay [7], in assay [8], in [9] and in assay [10].

For `O=c1c(O)c(-c2ccc(O)c(O)c2)oc2cc(O)cc(O)c12`, the molecule was classed as inactive in assay [1], in [2], in [3], in [4] and in assay [6]. Further, the AC50 is 27 µM (active) in [5]; 65.6 µM (active) in [7]; 15.6 µM (active) in assay [8]; 13.7 µM (active) in assay [9]; 32 µM (active) in assay [10].

Consider `Cc1ccc(N(C)C)cc1`, for which the call in [1], in [2], in assay [3], in assay [4], in assay [5] and in [6] was inactive. The outcome in assay [7], in [8], in [9] and in [10] was inactive.

Take `c1cc(-c2ccncc2)ccn1`: the outcome in assay [1], in assay [2], in assay [3], in assay [4], in assay [5] and in assay [6] was inactive. The outcome in assay [7], in [8], in assay [9] and in assay [10] was inactive.

With `O=[N+]([O-])C(CO)(CO)CO`, the molecule was called inactive in assay [1], in assay [2], in assay [3], in assay [4], in [5] and in assay [6]. Moreover, the result in [7], in [8], in [9] and in assay [10] was inactive.

Turning to `Cc1cc(=O)[nH]c(=S)[nH]1`, the outcome in [1], in [2], in assay [3], in assay [4], in assay [5] and in assay [6] was inactive. The call in assay [7], in assay [8], in [9] and in assay [10] was inactive.

Regarding `O=C(OCCCCCOC(=O)c1ccccc1)c1ccccc1`, the molecule was called inactive in [1], in [2], in assay [3], in [4], in assay [5] and in assay [6]. For the same molecule, the result in assay [7], in assay [8], in [9] and in assay [10] was inactive.

Take `CN1CCN(Cc2cc(-c3ccc4[nH]c(=O)oc4c3)co2)[C@@H](c2ccc(F)cc2)C1`: the molecule was called inactive in assay [1], in assay [2], in assay [3], in assay [8] and in assay [10]. Also, the concentration at half-maximal activity (AC50) in [4] was 8.72 µM (active); in [5], 61.4 µM (active); in [6], 45.4 µM (active); in [7], 12.1 µM (active); in assay [9] it was 26.7 µM (active).

Regarding `Cc1cccc([N+](=O)[O-])c1C`, the call in assay [1], in assay [2], in assay [3], in assay [4], in assay [5] and in assay [6] was inactive. Besides, the outcome in assay [7], in [8], in [9] and in assay [10] was inactive.

Turning to `Cc1ccc(C)c(C)c1`, the result in assay [1], in assay [2], in assay [3], in assay [4], in [5] and in assay [6] was inactive. Moreover, the outcome in [7], in assay [8], in assay [9] and in assay [10] was inactive.

With `CCOC(=O)C(C)(C)Oc1ccc(Cl)cc1`, the molecule was called inactive in [1], in [2], in assay [3], in assay [4], in assay [5] and in assay [6]. Further, the outcome in assay [7], in [8], in assay [9] and in assay [10] was inactive.
